Our source for the growth values is PubChem BioAssay (NCI).

“And” between values parts separate entries of the source, which are not always exact repeats. Identical values can stand only once. The panel holds about 83,000 compounds, 20% with a hit somewhere; the sample as a whole holds those more often.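 Single-concentration screen, 48 h exposure, 96-well plates. Endpoint: percent growth. Below 10 = active.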 The source made the active and inactive calls.

For the experiment, the system named is MDA-MB-468 breast. The experiment can be described thus: NCI-60 one-dose screen, 48 h (100 = growth as untreated, 0 = no growth, -100 = all killed). The settings on record: 10 µM unless noted.
Turning to `N#CC1(C#N)C(c2ccc(N(CCCl)CCCl)cc2)OC23CCCCC2C1(C#N)C(=N)O3` (centres undefined), the growth is 56.5% (inactive).

Consider `CC(=O)O[C@H](C[C@H](C(C)C)N(C)C(=O)[C@@H](NC(=O)[C@H]1CCCCN1C)C(C)C)c1nc(C(=O)N[C@@H](Cc2ccccc2)C[C@H](C)C(=O)O)c(CCOCc2ccccc2)s1`, for which the growth was 1.12% (active).

Regarding `C/C(=N/OC(=O)N(C)C)c1ccc(Cl)cc1Cl`, the growth was 114% (inactive).

For `COc1cc(C=Nc2cccc(C(=O)O)c2)ccc1N(CCCl)CCCl`, the growth is 46.6% (inactive).

For the molecule `COC(=O)[C@H](Cc1ccccc1)NC(=O)c1csc([C@@H](C[C@H](C(C)C)N(C)C(=O)[C@@H](NC(=O)[C@H]2CCCN2C)C2CC2)OC(C)=O)n1`, the growth was -5.59% (active).

Consider `O=[N+]([O-])c1c(Cl)cc(Cl)c([N+](=O)[O-])c1Cl`, for which the growth was 15% (inactive).

Regarding `O=C(CC1(O)C(=O)Nc2ccc(Cl)cc21)c1ccc(C(=O)NCC2CCC3(CC2)OOC2(CCCCC2)OO3)cc1` (centres undefined), the growth is 18% (inactive).

For `O=C(O)C(O)c1ccc(Cl)cc1` (centres undefined), the growth is 84.9% (inactive) and 112% (inactive).

Regarding `Nc1ccc2c(c1)oc1ccccc12`, the growth is 92.6% (inactive).

Consider `N#CCc1ccccc1`, for which the growth was 101% (inactive).

`C[C@]12CCc3sc(Nc4ccc(O)cc4)nc3C1=CC[C@@H]1[C@@H]2CC[C@]2(C)C(=O)CC[C@@H]12`: the growth is -36.9% (active).

With `N#C[Se]Cc1cc(-c2ccccc2)n(-c2ccc(S(N)(=O)=O)cc2)n1`, the growth is -66.1% (active).

With `O=C(NCc1ccc([N+](=O)[O-])cc1)Nc1ccc(S(=O)(=O)F)cc1`, the growth was 40.4% (inactive).

For the molecule `O=S(=O)(F)c1ncnc2nc[nH]c12`, the growth is 96.1% (inactive).

As to `O=C1c2ccccc2C(=O)N1[N+](=O)[O-]`, the growth is 89.2% (inactive).

Turning to `CC(=O)Nc1ccc(C=C2C(=O)NC(=O)NC2=O)cc1`, the growth was 115% (inactive).

For the molecule `COc1cc2ncnc(Nc3ccc(F)c(Cl)c3)c2cc1OCC(=O)N1CCN(C)CC1`, the growth was -32.4% (active).

With `CCN(CC)c1ccc(C=C2C(=O)NC(=S)NC2=O)cc1`, the growth is 74.2% (inactive).

For `Fc1ccc2c(c1)c(-c1nc(-c3c[nH]c4ncccc34)cs1)cn2CCN1CCOCC1`, the growth is 43.8% (inactive).

As to `O=C(O)c1ccc([S-])cc1.[Au+].c1ccc(CN2[CH-]N(Cc3ccccc3)C(c3ccccc3)=C2c2ccccc2)cc1`, the growth is -63.2% (active).

Regarding `CC[C@H](C)[C@H](NC(=O)[C@H]1CCCCN1C)C(=O)N(C)[C@H](C[C@@H](OC(C)=O)c1cccc(C(=O)N[C@@H](Cc2ccccc2)C[C@H](C)C(=O)O)n1)C(C)C`, the growth is 31.2% (inactive).

For `CCCCN(CCCC)CC(O)c1ccccc1` (centres undefined), the growth is 116% (inactive).

For `CCC[CH2][Sn]1([CH2]CCC)[O]C(=O)c2cccc([N+](=O)[O-])c2C(=O)[O]1`, the growth was -79.4% (active).

With `O=C1CNC(c2ccccc2)c2cc(Cl)ccc2N1` (centres undefined), the growth was 104% (inactive).

Turning to `Cn1cc(C2=C(c3cn(C4CCN(Cc5ccccn5)CC4)c4ccccc34)C(=O)NC2=O)c2ccccc21`, the growth was 119% (inactive).

Take `CC1(C)C2CCC1(CS(=O)(=O)O)C(=O)C2` (centres undefined): the growth was 123% (inactive).

As for `CC[C@H](C)[C@H](NC(=O)CN(C)C)C(=O)N(C)[C@H](C[C@@H](OC(C)=O)c1nc(C(=O)NC23C4C5C2C2C3C4C52C(=O)OC)cs1)C(C)C` (some centres undefined), the growth is -18.6% (active).

As to `CC(=O)O[C@H]1C[C@@H]2OC3C=C(C)CCC3(C)[C@@]1(C)[C@@]21CO1` (some centres undefined), the growth was -26.7% (active) and -40.4% (active).

As for `NNc1ccccc1`, the growth is 109% (inactive).

On to `O=C(c1cccs1)C1NO[N+]([O-])=C1c1cccs1` (centres undefined), for which the growth is -47.7% (active).

Turning to `COc1ccc(C(=O)c2cc(OC)c(OC)c(OC)c2)cc1OC(C)=O`, the growth is 43.1% (inactive).

Regarding `CCCCNCCc1ccccn1`, the growth was 117% (inactive).

Take `CC1(C)N=C(N)N=C(N)N1c1ccc(CCCCc2ccc(Cl)cc2S(=O)(=O)F)c(Cl)c1`: the growth was -22.1% (active).

`O=C1NC(=O)C(=C/C=C/c2ccccc2)C(=O)N1`: the growth was 44.2% (inactive).

As for `CSc1ccccc1NP1(=O)OCC(C)([N+](=O)[O-])CO1` (centres undefined), the growth is 105% (inactive).

For the molecule `COc1cc2c(cc1OC)CN(C)C(C)C2` (centres undefined), the growth is 97.9% (inactive).

Take `N#CCc1ccc(CC#N)cc1`: the growth is 100% (inactive).

As to `CC(Cc1ccc2c(c1)OCO2)NN` (centres undefined), the growth was 105% (inactive).

As for `CC(=O)O[C@H]1CC[C@@]2(C)C(=CC[C@H]3[C@@H]4C[C@@H](N5CC5)[C@H](C(C)=O)[C@@]4(C)CC[C@@H]32)C1`, the growth was 79% (inactive).
